# Compound activity deposited in PubChem by National Center for Advancing Translational Sciences (NCATS).
# Rows were chosen to be rich in hits. Some 5.4% of all compounds tested hit in one or more screens of this group.
# VACV Venus inh – qHTS for Stage-Specific Inhibitors of Vaccinia Orthopoxvirus: Venus Reporter Primary qHTS; Potency, µM (highest dose often 36.5 µM), for inactives: at the top dose activity change, negative = inhibition, hits mostly inhibitors; hit rate 0.46% among 330,000; Vaccinia virus Venus reporter expression, fluorescence; calls by dose curve; tested in A549 cells; also: nearly all actives have a fitted effect of over 30% in size
# Marburg entry inh – qHTS for inhibitors of binding or entry into cells for Marburg Virus | Marburg virus pseudotyped entry inhibition, cell reporter | Potency, µM (highest dose often 37.8 µM), inactives show top-dose activity change, negative = inhibition, actives largely listed as inhibitors | hit rate 1.8% among 300,000 | AID 540276, 2011; calls by dose curve; tested in HEK293 cells
# Sm TGR block – qHTS Assay for the Inhibitors of Schistosoma Mansoni Peroxiredoxins; purified TGR, DTNB reduction, TNB absorbance 405 nm; hit rate 3% among 360,000; Schistosoma mansoni thioredoxin glutathione reductase (TGR), Q962Y6; Potency, µM (titrated, usually from 114 µM), for the others: top-dose activity change, negative = inhibition, hits mostly inhibitors; active = well fitted inhibition curve with a large enough effect; inconclusive = small, poorly fitted or top-dose-only effect; inactive = no such curve, though single readings can be large or run the other way; also: nearly all actives have a fitted effect of over 60% in size
#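 Kinetic colorimetric format: TGR-catalysed, NADPH-driven DTNB reduction monitored via TNB absorbance. Enzyme dispensed at 20 nM; compound exposure 15 min at room temperature before reaction start.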
# Vaccinia mCherry – qHTS for Stage-Specific Inhibitors of Vaccinia Orthopoxvirus: mCherry Reporter Primary qHTS. Vaccinia virus mCherry reporter infection, fluorescence. Potency, µM (highest dose often 36.5 µM), without a hit: at the highest dose activity change, negative = inhibition, actives largely listed as inhibitors. hit rate 0.63% among 310,000. AID 720579, 2013; calls by dose curve; tested in A549 cells; also: nearly all actives have a fitted effect of over 35% in size
# Lassa entry inh – qHTS for Inhibitors of binding or entry into cells for Lassa Virus. Lassa virus pseudotype entry inhibition, cell reporter. hit rate 1.2% among 300,000. Potency, µM (doses to about 37.9 µM), inactives show at the top dose activity change, negative = inhibition, hits mostly inhibitors; calls by dose curve; tested in HEK293 cells; also: nearly all actives have a fitted effect of over 50% in size
# FMDV antiviral – High Throughput Screening for Foot and Mouth Disease Virus Antivirals. FMDV antiviral cell-based qHTS. Potency, µM (top dose mostly 57.9 µM), for the others: top-dose activity change, negative = inhibition, most hits filed as inhibitors. hit rate 1.2% among 410,000. AID 1159524, 2015; calls by dose curve; tested in HEK293T cells; also: read-out not given here; nearly all actives have a fitted effect of over 45% in size
# * hit, by the source's call; i = inactive; ? = inconclusive; / = no result shown; + = active, no number; [ ] = dose if it differs, or a comment. % is scaled to controls: 0 for no effect and ±100 for the full control effect; potency is read from the fitted curve at half-maximal effect.
SMILES,VACV Venus inh,Marburg entry inh,Sm TGR block,Vaccinia mCherry,Lassa entry inh,FMDV antiviral
COc1ccccc1-c1ccnc(-n2ncc(C(=O)NCc3ccncc3)c2C)n1,-17.8%,/,/,?,/,-6.9%
O=C(c1cc(-c2ccccc2)nc2ccccc12)N1CCCC1,-3.7%,?,11.7%,1.4%,15.4%[46.1 µM],-3.4%
NC(=S)N/N=C/c1cccc(O)c1O,-17.8%,?,/,8.91µM*,?,24.4%
N#Cc1c(-c2ccco2)cc(-c2ccc(F)cc2)nc1N,-5.4%,?,6.31µM*,/,-11.4%,-17.7%
CCC(C(=O)NCCc1ccc(OC)c(OC)c1)n1nc(C)c2sc3ccccc3c2c1=O (configuration not stated),-23.8%,18.9%[46.1 µM],-2.6%,-6.9%,0.0%[46.1 µM],-25.9%
CSc1ccc(-c2ccco2)nn1,3.8%,23.1%,10µM*,-9.3%,-1.9%,56.5%
O=C(c1ccco1)N1CCN(C(=O)c2cc(-c3ccncc3)nc3ccc(Br)cc23)CC1,15.3%,?,/,/,-14.4%,-29.2%
CCSc1ccc(-c2ccco2)nn1,-4.7%,?,12.6µM*,-8.8%,14.7%,54.3%
O=S(=O)(Nc1ccc(O)c2ccccc12)c1cccs1,1.0%,?,20µM*,-8.9%,?,?
O=C(COc1cccc(F)c1)Nc1nc(-c2ccccn2)cs1,?,/,/,11.2µM*,/,?
CCc1ccc(S(=O)(=O)c2nnn3c2nc(NC2CCCCCC2)c2sccc23)cc1,-22.5%,/,2.4%,-17.7%,29.7%[46.1 µM],-22.8%
CC(C)(C)c1ccc(C(=O)NCCN2CCOCC2)cc1,/,/,/,/,/,16.6%
Cc1cc(N/N=C/c2ccc(O)cc2O)nc(-n2nc(C)cc2C)n1,?,3.66µM*,-13.0%,?,7.31µM*,?
Cc1ccc2[nH]c(O)c(N=Nc3ccccc3C)c2c1,1.2%,13.6%[46.1 µM],22.4µM*,?,-4.9%[46.1 µM],27.2%
CC(Oc1ccccc1F)C(=O)Nc1ccc(-c2nc3ccccc3s2)cc1 (configuration not stated),-28.6%,3.1%[46.1 µM],3.7%,-9.7%,4.9%[46.1 µM],19.1%
COc1cccc(C2=CC(c3cccc(OC)c3OC(F)F)n3nnnc3N2)c1 (configuration not stated),-22.5%,-22.0%,-6.0%,-27.5%,-0.7%,-14.1%
C/C=C/C=C/C(=O)OC(C)C(=O)Nc1cc([N+](=O)[O-])ccc1OC (configuration not stated),?,10.7%,22.4µM*,?,?,-14.5%
COc1cc(=O)n2c(c1C(=O)N(C)Cc1nonc1C)CCN(C(=O)C1C(C)(C)C1(C)C)CC2,0.0%,/,/,i,/,4.3%
Cc1cnc(-n2ncc(C(=O)NCC3COCCO3)c2C2CC2)nc1-c1cccs1 (configuration not stated),-8.0%,/,/,-18.0%,/,19.0%
O=c1[nH]c2ccc(NC(=S)Nc3ccc(Cl)cc3)cc2[nH]1,-21.2%,-8.1%,-14.0%,-12.9%,-3.9%,-2.2%
CCOc1ccc(NC(=O)c2ccc3nc(Cc4ccccc4)oc3c2)cc1,-20.1%,/,2.0%,-18.9%,-15.5%[46.1 µM],-23.1%
CC(C)(O)C1Cc2cc(/C=C/C(=O)O)c(O)cc2O1 (configuration not stated),-5.3%,?,0.224µM*,i,1.3%[46.1 µM],22.7%
COc1ccccc1-c1noc(CSc2nnc(Cc3ccccc3)n2-c2ccc(C)c(C)c2)n1,-15.1%,3.6%[46.1 µM],15.0%,-12.3%,-20.9%[46.1 µM],0.0%
CCOc1ccc(C(=O)NCC(=O)OCc2cc(C(C)=O)ccc2OC)cc1,-9.0%,25.5%[46.1 µM],7.08µM*,i,21.0%,-6.5%
Cc1ccc(NC(=O)CSc2nnc(-c3ccco3)c(-c3ccco3)n2)cc1,?,-15.9%,?,?,2.82µM*,-5.2%
SMILES,VACV Venus inh,Marburg entry inh,Sm TGR block,Vaccinia mCherry,Lassa entry inh,FMDV antiviral
COc1ccc(-c2nc(NC(=O)c3c(C)noc3C)sc2C)cc1,-9.5%,-22.9%,-2.8%,-13.4%,?,?
CCn1c(=O)cc(SCC(=O)Nc2cc(Cl)ccc2OC)c2ccccc21,-2.1%,-11.4%[46.1 µM],?,-6.4%,-17.4%[46.1 µM],?
CC1CCC(NC(=O)C2(C)Cc3ccccc3C(=O)N2Cc2ccccc2Cl)CC1 (configuration not stated),-6.8%,-8.0%[46.1 µM],5.3%,-7.6%,/,-15.3%
COC(=O)C1=CN(Cc2ccc(C)cc2)C=C(C(=O)OC)C1c1cc(OC)c(OC)c(OC)c1,/,/,1.6%,/,/,-6.8%
O=C(CCl)N1CCN(S(=O)(=O)c2ccc3c(c2)OCCCO3)CC1,/,/,15.8µM*,/,/,25.1µM*
Oc1ccccc1C(Nc1nccs1)c1ccc2cccnc2c1O (configuration not stated),?,11.6µM*,1.26µM*,8.91µM*,7.3µM*,-13.6%
O=C(COc1cccnc1[N+](=O)[O-])Nc1cc(S(=O)(=O)N2CCCCC2)ccc1Cl,/,/,-14.6%,/,/,-23.9%
CN(C(=O)c1ccc2c(c1)N(Cc1ccccc1F)C(=O)c1ccccc1S2(=O)=O)C1CCCCC1,-3.1%,?,-0.2%,-6.4%,-15.5%[46.1 µM],4.7%
COc1cccc(N2C(=O)CSC23C(=O)N(CC(=O)Nc2cc(C)ccc2C)c2ccccc23)c1 (configuration not stated),-1.4%,/,-9.5%,0.6%,-20.0%[46.1 µM],-15.0%
Cc1ccc2c(C(=O)CN3CCN(c4ccccc4)CC3)c(C)[nH]c2c1,0.3%,2.6%[46.1 µM],-13.4%,/,0.2%,-14.0%
Cc1cc(NC(=O)CCCS(=O)(=O)c2nc(-c3cccs3)cc(C(F)(F)F)n2)no1,?,?,12.6µM*,?,?,?
COc1ccc(Cn2nnnc2C(c2ccncc2)N2CCOCC2)cc1 (configuration not stated),-0.7%,6.6%,25.1µM*,2.2%,-18.4%,-5.8%
CCCc1cc2c(=O)c(-c3ccc4c(c3)OCCO4)c(C)oc2cc1OS(C)(=O)=O,?,-27.3%,7.7%,?,-20.6%,?
Cc1ccc(C(=O)NCC(c2ccco2)S(=O)(=O)c2ccccc2)cc1C (configuration not stated),-11.9%,/,-16.5%,2.5%,-17.4%[46.1 µM],28.6%
COc1cccc(C2C=C(c3ccc(OC)cc3OC)Nc3nnnn32)c1 (configuration not stated),-16.5%,?,25.1µM*,i,?,?
CC=CCCN1C=C(C(C)=O)C(c2ccccc2)NC1=O (configuration not stated),/,-22.1%[14.2 µM],/,/,/,/
COc1ccc(CNC(=O)CCCn2c(=O)c3cccn3c3ccc(F)cc32)cc1OC,-6.1%,/,-22.3%,-6.4%,-25.4%[46.1 µM],?
S=C(NC1CCCCC1)N1CCn2cccc2C1c1cccnc1 (configuration not stated),-1.7%,8.91µM*,-17.9%,-4.7%,?,-7.4%
Nc1ccc(-c2nc3ccc(N)cc3s2)cc1,-8.5%,11.2µM*,4.3%,-12.1%,?,-76.5%
CC(C)CCNC(=O)c1ccc2c(c1)NC(=O)C(CS(=O)(=O)Cc1cccc(Br)c1)N2 (configuration not stated),21.0%,/,50.1µM*,i,10.0%[46.1 µM],0.0%
